“And” between values parts separate entries of the source, which are not always exact repeats. Equal entries are not always repeated. The whole screen tested about 5,500 compounds, of which about 2,000 (36%) were called active. About 18% were inconclusive and are not listed. No stated cut-off is given here; in the data, active means normalized growth mostly below about 0.91 (no sharp cut-off); inconclusive means no clear call, values can overlap the other calls; inactive means mostly above about 0.92. The list shows a part of the results.
Test: chemical genetic growth profiling, strain panel (AID 1159580);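 further: tested at 20 µM; growth read once vehicle control cultures reached saturation at 30 °C; 1 = growth at the plate median or of vehicle wells; lower values mean less growth of the strain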
Conditions: growth OD

Measured: normalized growth

NC(=O)c1cnccn1
inactive: S. cerevisiae deletion strains, locus YJR075W, strain HOC1, hits give low values 1.03 | S. cerevisiae deletion strains, locus YKL009W, strain mrt4, hits give low values 1.02 | S. cerevisiae deletion strains, locus YKL068W, hits give low values 1 | S. cerevisiae deletion strains, locus YKL085W, strain MDH1 (second series), hits give low values 1.01 | S. cerevisiae deletion strains, locus YKL085W, strain MDH1, hits give low values 1.01 | S. cerevisiae deletion strains, locus YKL160W, strain elf1, hits give low values 0.967 | S. cerevisiae deletion strains, locus YKL190W, strain CNB1, hits give low values 1.01 | S. cerevisiae deletion strains, locus YKR001C, strain vps1, hits give low values 0.999 | S. cerevisiae deletion strains, locus YKR026C, strain gcn3, hits give low values 0.992 | S. cerevisiae deletion strains, locus YKR091W, strain srl3, hits give low values 0.99 | S. cerevisiae deletion strains, locus YLL001W, strain dnm1, hits give low values 0.955 | S. cerevisiae deletion strains, locus YLL026W, hits give low values 0.979 | S. cerevisiae deletion strains, locus YLL041C, strain sdh2, hits give low values 0.993 | S. cerevisiae deletion strains, locus YLR027C, strain aat2, hits give low values 0.976 | S. cerevisiae deletion strains, locus YLR039C, strain RIC1, hits give low values 1.05 | S. cerevisiae deletion strains, locus YLR058C, strain SHM2, hits give low values 1 | S. cerevisiae deletion strains, locus YLR102C, strain apc9, hits give low values 0.999 | S. cerevisiae deletion strains, locus YLR113W, strain HOG1, hits give low values 0.99 | S. cerevisiae deletion strains, locus YLR221C, strain rsa3, hits give low values 1.01 | S. cerevisiae deletion strains, locus YLR258W, strain gsy2, hits give low values 1.01 | S. cerevisiae deletion strains, locus YLR262C, strain YPT6 (second series), hits give low values 0.965 | S. cerevisiae deletion strains, locus YLR262C, strain YPT6, hits give low values 0.979 | S. cerevisiae deletion strains, locus YLR268W, strain sec22, hits give low values 1.05 | S. cerevisiae deletion strains, locus YLR320W, strain mms22, hits give low values 0.981 | S. cerevisiae deletion strains, locus YLR330W, strain CHS5, hits give low values 1.01 | S. cerevisiae deletion strains, locus YLR342W, strain FKS1 (second series), hits give low values 1.02 | S. cerevisiae deletion strains, locus YLR342W, strain FKS1, hits give low values 0.968 | S. cerevisiae deletion strains, locus YLR357W, strain rsc2, hits give low values 0.967 | S. cerevisiae deletion strains, locus YLR370C, strain arc18, hits give low values 0.999 | S. cerevisiae deletion strains, locus YLR371W, strain rom2, hits give low values 1.01 | S. cerevisiae deletion strains, locus YLR384C, strain iki3, hits give low values 0.977 | S. cerevisiae deletion strains, locus YLR418C, strain cdc73, hits give low values 1 | S. cerevisiae deletion strains, locus YML016C, strain PPZ1, hits give low values 1 | S. cerevisiae deletion strains, locus YML032C, strain rad52, hits give low values 1.02 | S. cerevisiae deletion strains, locus YML120C, strain ndi1, hits give low values 0.98 | S. cerevisiae deletion strains, locus YML124C, strain tub3, hits give low values 0.998 | S. cerevisiae deletion strains, locus YMR058W, strain fet3, hits give low values 0.98 | S. cerevisiae deletion strains, locus YMR078C, strain ctf18, hits give low values 1 | S. cerevisiae deletion strains, locus YMR125W, strain sto1, hits give low values 0.999 | S. cerevisiae deletion strains, locus YMR129W, hits give low values 0.993 | S. cerevisiae deletion strains, locus YMR205C, strain PFK2, hits give low values 0.998 | S. cerevisiae deletion strains, locus YMR223W, strain ubp8, hits give low values 0.985 | S. cerevisiae deletion strains, locus YMR231W, strain pep5, hits give low values 0.982 | S. cerevisiae deletion strains, locus YMR307W, strain GAS1, hits give low values 1.01 | S. cerevisiae deletion strains, locus YNL067W, strain RPL9B, hits give low values 1 | S. cerevisiae deletion strains, locus YNL071W, strain lat1, hits give low values 1.01 | S. cerevisiae deletion strains, locus YNL128W, strain TEP1, hits give low values 1.02 | S. cerevisiae deletion strains, locus YNL153C, strain GIM3, hits give low values 1 | S. cerevisiae deletion strains, locus YNL175C, strain NOP13, hits give low values 1 | S. cerevisiae deletion strains, locus YNL183C, strain NPR1, hits give low values 0.998 | S. cerevisiae deletion strains, locus YNL197C, strain WHI3, hits give low values 0.995 | S. cerevisiae deletion strains, locus YNL209W, strain ssb2, hits give low values 1 | S. cerevisiae deletion strains, locus YNL224C, strain SQS1, hits give low values 0.991 | S. cerevisiae deletion strains, locus YNL233W, strain BNI4, hits give low values 1.01 | S. cerevisiae deletion strains, locus YNL248C, strain rpa49, hits give low values 1.01 | S. cerevisiae deletion strains, locus YNL250W, strain rad50, hits give low values 0.998 | S. cerevisiae deletion strains, locus YNL271C, strain bni1, hits give low values 1 | S. cerevisiae deletion strains, locus YNL298W, strain CLA4, hits give low values 0.997 | S. cerevisiae deletion strains, locus YNL307C, strain MCK1, hits give low values 1.01 | S. cerevisiae deletion strains, locus YNL322C, strain KRE1 (second series), hits give low values 0.984 | S. cerevisiae deletion strains, locus YNR049C, strain mso1, hits give low values 0.998 | S. cerevisiae deletion strains, locus YNR052C, strain pop2, hits give low values 0.99 | S. cerevisiae deletion strains, locus YOL006C, strain TOP1, hits give low values 0.999 | S. cerevisiae deletion strains, locus YOL012C, strain htz1 1.57 | S. cerevisiae deletion strains, locus YOL147C, strain pex11, hits give low values 1 | S. cerevisiae deletion strains, locus YOR001W, strain rrp6, hits give low values 0.983 | S. cerevisiae deletion strains, locus YOR061W, strain CKA2, hits give low values 1 | S. cerevisiae deletion strains, locus YOR069W, strain VPS5, hits give low values 1.01 | S. cerevisiae deletion strains, locus YOR070C, strain gyp1, hits give low values 1 | S. cerevisiae deletion strains, locus YOR080W, strain dia2, hits give low values 0.978 | S. cerevisiae deletion strains, locus YOR083W, strain WHI5 (second series), hits give low values 1.02 | S. cerevisiae deletion strains, locus YOR083W, strain WHI5, hits give low values 0.955 | S. cerevisiae deletion strains, locus YOR106W, strain vam3, hits give low values 0.992 | S. cerevisiae deletion strains, locus YOR136W, strain idh2, hits give low values 0.988 | S. cerevisiae deletion strains, locus YOR144C, strain elg1, hits give low values 1 | S. cerevisiae deletion strains, locus YOR184W, strain ser1, hits give low values 1 | S. cerevisiae deletion strains, locus YOR231W, strain MKK1, hits give low values 1 | S. cerevisiae deletion strains, locus YOR265W, strain rbl2, hits give low values 0.985 | S. cerevisiae deletion strains, locus YOR270C, strain vph1, hits give low values 1.02 | S. cerevisiae deletion strains, locus YOR290C, strain snf2, hits give low values 1.02 | S. cerevisiae deletion strains, locus YOR316C, strain cot1, hits give low values 1.01 | S. cerevisiae deletion strains, locus YPL051W, strain arl3, hits give low values 0.993 | S. cerevisiae deletion strains, locus YPL055C, strain LGE1, hits give low values 0.976 and 0.968 | S. cerevisiae deletion strains, locus YPL078C, strain atp4, hits give low values 0.957 | S. cerevisiae deletion strains, locus YPL106C, strain sse1, hits give low values 0.97 | S. cerevisiae deletion strains, locus YPL240C, strain hsp82, hits give low values 0.979 | S. cerevisiae deletion strains, locus YPL241C, strain CIN2, hits give low values 1.01 | S. cerevisiae deletion strains, locus YPL256C, strain CLN2, hits give low values 1.02 | S. cerevisiae deletion strains, locus YPR119W, strain clb2, hits give low values 1.01 | S. cerevisiae deletion strains, locus YPR141C, strain kar3, hits give low values 0.993 | S. cerevisiae deletion strains, locus YPR163C, strain tif3, hits give low values 1.01 | S. cerevisiae deletion strains, locus YPR167C, strain met16, hits give low values 1.01 | S. cerevisiae deletion strains, strain wtn01, hits give low values 1 | S. cerevisiae strains, strain wild type, hits give low values 1.01

— PubChem BioAssay AID1159580 (chemical genetic matrix, 2015)
